Reference: PubChem BioAssay (Tox21)
Inconclusive results are not listed. Calls of active or inactive are those of the source. Unless noted, calls follow the shape of the dose curve; as a rule, active = well fitted curve in the direction sought with a large enough effect in the repeat runs; inconclusive = weak or mixed curves; inactive = no such curve, though single readings can be large; an effect the other way counts as inactive or inconclusive.

Key:
[1] = qHTS RealTime-Glo MT Cell Viability Assay in HEK293 cells - 24 hour (AID 1224886); also: top concentration of the series differs between compounds; nearly all actives have a fitted effect of over 50% in size
Procedure, shortened: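 Quantitative high-throughput screen of the Tox21 10K library in HEK293: cells and RealTime-Glo reagents plated together, compound added at 5 h, luminescence monitored through 40 h at 37 C.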

[2] = qHTS RealTime-Glo MT Cell Viability Assay in HEK293 cells - 8 hour (AID 1224887); also: top concentration of the series differs between compounds; nearly all actives have a fitted effect of over 50% in size
Procedure, shortened: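 Nonlytic bioluminescent viability monitoring. HEK293 at 600 cells/well with reagent; 5 h settle; compound transfer by pintool; plates held at 37 C and read at set time points.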

[3] = A CellTox Green Cytotoxicity Assay to monitor cytotoxicity in HEK293 cells - 16 hour (AID 1224888); also: nearly all actives have a fitted effect of over 35% in size
Procedure, shortened: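 Cytotoxicity was tracked continuously in HEK293 cells by a DNA-binding dye excluded from viable cells. Compounds were transferred in DMSO 5 h after seeding; fluorescence was recorded at intervals up to 40 h.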

[4] = qHTS RealTime-Glo MT Cell Viability Assay in HepG2 cells - 0 hour (AID 1224889); also: nearly all actives have a fitted effect of over 50% in size
Procedure, shortened: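 Compound treatment began 5 h after plating HepG2 cells (600/well) with NanoLuc luciferase and prosubstrate. Plates stayed at 37 C for 40 h; luminescence was captured at six time points, 0 h through 40 h.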

[5] = A CellTox Green Cytotoxicity Assay to monitor cytotoxicity in HepG2 cells - 8 hour (AID 1224890); also: nearly all actives have a fitted effect of over 45% in size
Procedure, shortened: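 Real-time, homogeneous cytotoxicity readout: dead-cell DNA staining by CellTox Green in HepG2 monolayers, fluorescence measured at timed intervals up to 40 h of continuous compound exposure.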

[6] = qHTS assay to identify small molecule antagonists of the estrogen receptor alpha (ER-alpha) signaling pathway using the BG1 cell line in the presence of 0.1 nM 17-beta-estradiol - cell viability counter screen (AID 1259241); also: nearly all actives have a fitted effect of over 40% in size
Procedure, shortened: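 Estradiol-stimulated (0.1 nM) VM7Luc4E2 cells exposed to compounds 22 hr; viability measured by fluorescence of cleaved CellTiter-Fluor substrate after 30 min.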

[7] = qHTS assay to identify small molecule antagonists of the androgen receptor (AR) signaling pathway using the MDA cell line in the presence of 0.5 nM R1881 - cell viability counter screen (AID 1259242); also: nearly all actives have a fitted effect of over 45% in size
Procedure, shortened: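 Cytotoxicity toward MDA-kb2 cells is measured by CellTiter-Fluor live-cell protease fluorescence after 16 hr compound exposure at 37C in the presence of 0.5 nM R1881 stimulator.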

[8] = qHTS assay to identify small molecule HDAC inhibitors (AID 1259364); also: top concentration of the series differs between compounds; nearly all actives have a fitted effect of over 45% in size
Procedure, shortened: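 Homogeneous cell-based luminescent assay of endogenous class I/II HDAC activity; HCT-116 cells, 2 h compound exposure, 30 min HDAC-Glo development at RT.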

[9] = biological target: Estrogen receptor (Homo sapiens) (UniProt P03372); assay: qHTS assay to identify small molecule antagonists of the estrogen receptor alpha (ER-alpha) signaling pathway using the BG1 cell line in the presence of 0.1 nM 17-beta-estradiol (AID 1259244); also: nearly all actives have a fitted effect of over 50% in size
Procedure, shortened: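 After 5 days in hormone-depleted medium (charcoal-stripped serum, no phenol red), VM7Luc4E2 cells were seeded, incubated 24 h, then co-treated with compound and 0.1 nM (final) estradiol for 22 h before luminescence detection.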

[10] = qHTS assay to identify small molecule phospholipidosis (PLD) inducers (AID 1259344; active = well fitted curve in the direction sought with a large enough effect; an effect the other way counts as inactive or inconclusive)
Procedure, shortened: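 Quantitative HTS in HepG2: compound plus LipidTOX Red dye for 24 h, paraformaldehyde fixation with Hoechst 33342, widefield high-content imaging; amiodarone as positive and DMSO as negative control.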
% is scaled to controls: 0 for no effect and ±100 for the full control effect.

Chain of Estrogen receptor (Homo sapiens) (P03372 whole entry, looked up): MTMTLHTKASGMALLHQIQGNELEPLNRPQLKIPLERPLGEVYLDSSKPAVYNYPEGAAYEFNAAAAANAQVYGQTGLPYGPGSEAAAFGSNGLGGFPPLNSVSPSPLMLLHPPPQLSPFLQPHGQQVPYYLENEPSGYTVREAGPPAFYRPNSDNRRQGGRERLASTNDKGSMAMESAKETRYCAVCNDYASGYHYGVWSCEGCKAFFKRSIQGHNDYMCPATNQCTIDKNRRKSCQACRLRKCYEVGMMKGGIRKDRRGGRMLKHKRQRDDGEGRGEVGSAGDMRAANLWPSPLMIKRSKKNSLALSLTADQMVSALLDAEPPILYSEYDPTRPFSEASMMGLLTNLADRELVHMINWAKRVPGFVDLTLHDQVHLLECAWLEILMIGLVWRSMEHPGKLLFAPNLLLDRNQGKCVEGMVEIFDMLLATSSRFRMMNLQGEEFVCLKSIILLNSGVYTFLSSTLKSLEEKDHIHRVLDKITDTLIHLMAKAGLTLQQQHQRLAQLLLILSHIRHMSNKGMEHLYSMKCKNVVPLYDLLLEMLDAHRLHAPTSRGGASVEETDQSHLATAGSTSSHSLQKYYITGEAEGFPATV

NC(Cc1c[nH]c2ccccc12)C(=O)O (centres undefined)
inactive: Potency [1] | Potency [2] | Potency [3] | Potency [4] | Potency [5] | Potency [6] | Potency [7] | Potency [8]

C=CCOCC(O)CCl (centres undefined)
inactive: Potency [1] | Potency [2] | Potency [3] | Potency [4] | Potency [5] | Potency [6] | Potency [7] | Potency [9] | Potency [8]

C=C(C)C(=O)OC1CC(C)CC(C)(C)C1 (centres undefined)
inactive: Potency [1] | Potency [2] | Potency [3] | Potency [4] | Potency [5] | Potency [6] | Potency [7] | Potency [8]

CCCCCCCCCCCCCCCCI
inactive: activity change, negative = cytotoxicity [1] -7.78% [at 15.8 µM] | activity change, negative = cytotoxicity [2] -0.789% [at 15.8 µM] | activity change [3] -4.25% [at 15.8 µM, hits give high values] | activity change, negative = cytotoxicity [4] -19.8% [at 15.8 µM] | cytotoxicity increase [5] -10.7% [at 15.8 µM] | activity change, negative = cytotoxicity [6] 7.96% [at 19 µM] | viability change, negative = cytotoxic [7] 2.57% [at 19 µM] | activity change, negative = inhibition [8] 1.82% [at 19 µM]

NS(=O)(=O)c1cc2c(cc1Cl)NC(C(Cl)Cl)NS2(=O)=O (centres undefined)
inactive: Potency [1] | Potency [2] | Potency [3] | Potency [4] | Potency [5] | Potency [6] | Potency [7] | outcome [10] | Potency [8]

CCNC(=O)/C=C/c1cccc(Br)c1
inactive: Potency [1] | Potency [2] | Potency [3] | Potency [4] | Potency [5] | Potency [6] | Potency [7] | outcome [10]

Cc1ncc([N+](=O)[O-])n1CC(O)CCl (centres undefined)
inactive: Potency [1] | Potency [2] | Potency [3] | Potency [4] | Potency [5] | Potency [6] | Potency [7] | outcome [10] | Potency [8]

C=C(C)C(=O)OCCCCCCOC(=O)C(=C)C
inactive: Potency [1] | Potency [2] | Potency [3] | Potency [4] | Potency [5] | Potency [6] | Potency [7] | Potency [8]

Nc1cc(S(=O)(=O)O)ccc1S(=O)(=O)O
inactive: Potency [1] | Potency [2] | Potency [3] | Potency [4] | Potency [5] | Potency [6] | Potency [7] | Potency [8]

O=C(O)c1ccccc1C(=O)Nc1ccc(S(=O)(=O)Nc2nccs2)cc1
inactive: Potency [1] | Potency [2] | Potency [3] | Potency [4] | Potency [5] | Potency [6] | Potency [7] | outcome [10] | Potency [8]

Cn1c(=O)c2c(ncn2CC2OCCO2)n(C)c1=O
inactive: Potency [1] | Potency [2] | Potency [3] | Potency [4] | Potency [5] | Potency [6] | Potency [7] | outcome [10] | Potency [8]

CC(C)C(=O)Nc1cccc(C(F)(F)F)c1
inactive: Potency [1] | Potency [2] | Potency [3] | Potency [4] | Potency [5] | Potency [6] | Potency [7] | Potency [9] | Potency [8]

COc1ccc(NS(=O)(=O)c2ccc(N)cc2)nn1
inactive: Potency [1] | Potency [3] | Potency [4] | Potency [5] | Potency [6] | Potency [7] | Potency [9] | outcome [10] | Potency [8]

CCCCCCCCCCCCCCCCCCN(C)C
inactive: Potency [1] | Potency [2] | Potency [4] | Potency [5] | Potency [6] | Potency [7] | Potency [9] | Potency [8]

C=COCCOCCOC=C
inactive: Potency [1] | Potency [2] | Potency [3] | Potency [4] | Potency [5] | Potency [6] | Potency [7] | Potency [8]

CCOC(=O)CC(CC(=O)OCC)(OC(C)=O)C(=O)OCC
inactive: Potency [1] | Potency [2] | Potency [3] | Potency [4] | Potency [5] | Potency [6] | Potency [7] | Potency [8]

CC(C)COC(=O)COc1ccc(Cl)cc1Cl
inactive: Potency [1] | Potency [2] | Potency [4] | Potency [5] | Potency [6] | Potency [7] | Potency [8]

C1=CCC(c2ccccc2)CC1 (centres undefined)
inactive: Potency [1] | Potency [2] | Potency [3] | Potency [4] | Potency [5] | Potency [6] | Potency [7] | Potency [8]

CC(=O)OCC(=O)[C@@]1(O)[C@H](OC(C)=O)C[C@H]2[C@@H]3CCC4=CC(=O)C=C[C@]4(C)[C@@]3(F)[C@@H](O)C[C@@]21C
inactive: Potency [1] | Potency [2] | Potency [3] | Potency [5] | Potency [6] | Potency [7] | Potency [9] | outcome [10] | Potency [8]
